Results reported in ChEMBL document CHEMBL1157539, “Thousands of chemical starting points for antimalarial lead identification” (Nature, 2010).

Key:
Assay type in all cases: functional
Plasmodium falciparum [1] = assay: GSK_TCMDC: Inhibition of Plasmodium falciparum 3D7 in whole red blood cells, using parasite LDH activity as an index of growth. Test compounds present at 2uM
Plasmodium falciparum [2] = assay: GSK_TCMDC: Inhibition of Plasmodium falciparum Dd2 in whole red blood cells, using parasite LDH activity as an index of growth. Test compounds present at 2uM
HepG2 = assay: GSK_TCMDC: Percent inhibition of human HepG2 cell line. Test compounds present at 10uM.

SMILES	Inhibition (Plasmodium falciparum [1])	Inhibition (Plasmodium falciparum [2])	Inhibition (HepG2)
CNS(=O)(=O)Cc1ccc(Nc2nccc(Nc3cccc4c3cnn4C(=O)Nc3ccccc3)n2)cc1	89%	5%	45%
Cc1ccc(Nc2nc3cc(N(C)c4ccnc(Nc5cccc(CCS(C)(=O)=O)c5)n4)ccc3n2C)cc1.O=C(O)C(F)(F)F	99%	73%	78%
Fc1cc(Cl)ccc1Nc1ccnc2cc(I)ccc12	90%	10%	11%
C=C1C(C(=O)OCC)=CN(CC)c2cc(O[C@H]3CCN(C(=O)OC(C)(C)C)C3)ccc21	98%	75%	9%
COc1cc(Cc2cnc(N)nc2N)cc(OCCCCc2nnn[nH]2)c1OC	97%	0%	7%
O=C(Nc1cc(C(F)(F)F)cc(C(F)(F)F)c1)c1cccc([N+](=O)[O-])c1	93%	15%	23%
Cc1ccc(-c2ccc(NC(=O)N3CCc4cc(Br)c(N5CCN(C)CC5)cc43)cc2)cn1	80%	16%	86%
Br.Fc1ccc(C2N=C(SCCSC3=NC(c4ccc(F)cc4)C(c4ccc(F)cc4)N3)NC2c2ccc(F)cc2)cc1 (stereo not given)	99%	69%	18%
CN(C)CCOc1ccc2nc(-c3cccc(OCc4ccccc4)c3)[nH]c2c1C#N	100%	86%	48%
O=C(c1ccc(F)c(F)c1)N1CCOC(CCN2CCC(c3ccccc3)CC2)(c2ccc(Cl)c(Cl)c2)C1 (stereo not given)	89%	75%	51%
CN(C)C=Nc1ccc(OCCCCCCOc2ccc(N=CN(C)C)cc2)cc1.Cc1ccc(S(=O)(=O)O)cc1	100%	94%	26%
COc1ccc2ncc(F)c(CCN3CC(O)C(CNCc4ccc(F)cc4)C3)c2n1.Cl (stereo not given)	93%	21%	38%
Cl.c1ccc(CC2=NCCN2)cc1 [TOLAZOLINE HYDROCHLORIDE]	94%	0%	3%
Cc1ccc(OCC2CCN(c3ncc(C(=O)NC4CC4)cc3Cl)CC2)cc1	88%	72%	2%
O=C(c1cc(-c2cccs2)n[nH]1)N1CCN(S(=O)(=O)c2ccc(Br)cc2)CC1	93%	95%	0%
O=C(NC1CC1)c1ccc(N2CCC(Cc3ccccc3)CC2)nc1.O=C(O)C(F)(F)F	95%	92%	13%
CCOc1ccc(-c2nonc2NC(=O)c2ccc(Cl)cc2)cc1OCC	94%	47%	28%
COc1ccc(NS(=O)(=O)c2ccc(C(=O)Nc3ccc(OC(F)(F)F)cc3)cc2)cc1N1CCN(CC2CC2)CC1.O=C(O)C(F)(F)F	89%	0%	18%
Cc1c(CCNC(=O)CCCN2CC(C)CC(C)C2)c2ccccc2n1C.Cl (stereo not given)	87%	100%	8%
COc1ccc(OC)c(C=NNc2nc3ccccc3[nH]2)c1	99%	28%	0%
Cl.Oc1ccc(Nc2nc(NCC3CCCO3)c3ccccc3n2)cc1 (stereo not given)	100%	57%	7%
CC(C)Cc1cn(-c2nc(-c3nc4ccccc4[nH]3)cs2)c2ccncc12.Cl	100%	99%	34%
N#Cc1c(-c2ccccc2)cn2c1[nH]c(=O)c1ccccc12	92%	95%	0%
CCc1c(C)nc(-n2nc(C)cc2NC(=O)C2c3ccccc3Oc3ccccc32)[nH]c1=O	89%	80%	37%
c1nc2nc3c(c(Nc4ccc5c(c4)CCC5)n2n1)CCC3	87%	70%	0%
Cl.N#Cc1ccc(C=CC(=O)NC2CCC(CCN3CCc4ccc(-c5cnccn5)cc4CC3)CC2)cc1 (stereo not given)	100%	87%	37%
Cc1cnc(C(=O)Nc2cccc(-c3ccc(-c4nc5cc(C(F)(F)F)ccc5[nH]4)s3)c2)cn1	86%	14%	35%
Cc1cccc2nc(-c3ccc(-c4cccc(CN5CCCC5CN)c4)s3)[nH]c12.O=C(O)C(F)(F)F (stereo not given)	91%	45%	20%
CC(C)CNCc1ccc(-c2ccccc2CN(C(=O)NCCc2ccccc2)C2CCN(Cc3ccccc3)CC2)cc1.O=C(O)C(F)(F)F	98%	94%	89%
Cc1cccc2nc(-c3ccc(-c4ccc(CN5CCC(CO)CC5)cc4)s3)[nH]c12.O=C(O)C(F)(F)F	100%	82%	15%
